Compounds with a hit are over-represented: about 7.5% of the library has one in this group of screens.
Luc counter: blocks Kinase-Glo luciferase, a counter-screen artifact; Q27757; Kinase-Glo luciferase, ATP luminescence, 8 min; Potency, µM (series often up to 38.3 µM), for the others: at the top dose activity change, negative = inhibition, actives largely listed as inhibitors; 200,000 compounds, 0.28% hits; AID 1379; note: % is set by controls: 0 for no effect and ±100 for the full control effect; nearly all actives have a fitted effect of over 60% in size
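Compound is pinned into ATP-containing buffer (10 uM ATP, imidazole pH 7.2, 7 mM MgCl2). Kinase-Glo luciferase reagent is then added. Light output is recorded following an 8-min room-temperature incubation.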
NPC1 prom act: activates the NPC1 promoter. Huh7 NPC1 promoter luciferase reporter, 24 h. Potency, µM (series often up to 9.22 µM), for the others: at the highest dose activation, actives largely listed as activators. 320,000 compounds, 2.4% hits. AID 485313; note: % of control where 0% means no effect; nearly all actives have a fitted effect of over 60% in size
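Readout is luciferase luminescence, reflecting NPC1 promoter activation in stably transfected Huh7 cells after 24 h compound exposure at 37 °C in reduced-serum medium with 10% FBS.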
SMN2 splice up: increases expression of the SMN2 splice variant | Potency, µM (series often up to 46.1 µM), for the others: at the highest dose activity change, positive = activation, most hits filed as activators | 210,000 compounds, 2.8% hits | HEK293 SMN2-luciferase splicing reporter, luminescence, 30-36 h; note: % of control where 0% means no effect; nearly all actives have a fitted effect of over 55% in size
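HEK293 cells carry an SMN2 […]–luciferase reporter in which exon 7 inclusion puts luciferase in frame. Cells were plated 10-12 h before compound addition, then incubated 30-36 h at 37C. ONE-Glo luminescence was read; sodium butyrate at 4.5 mM final served as control.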
FLuc modulator: inhibits or activates purified firefly luciferase, miR-21 counter-screen; purified FLuc, Km substrates, luminescence inhibition; 360,000 compounds, 6.9% hits; Potency, µM (titrated, usually from 57.5 µM), for inactives: at the top dose activity change, negative = inhibition, hits mostly inhibitors; AID 588342; P08659;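 note: plate controls were vehicle for no effect and reference inhibitor for full effect; nearly all actives have a fitted effect of over 55% in size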
Target sequence (P08659 whole entry, looked up): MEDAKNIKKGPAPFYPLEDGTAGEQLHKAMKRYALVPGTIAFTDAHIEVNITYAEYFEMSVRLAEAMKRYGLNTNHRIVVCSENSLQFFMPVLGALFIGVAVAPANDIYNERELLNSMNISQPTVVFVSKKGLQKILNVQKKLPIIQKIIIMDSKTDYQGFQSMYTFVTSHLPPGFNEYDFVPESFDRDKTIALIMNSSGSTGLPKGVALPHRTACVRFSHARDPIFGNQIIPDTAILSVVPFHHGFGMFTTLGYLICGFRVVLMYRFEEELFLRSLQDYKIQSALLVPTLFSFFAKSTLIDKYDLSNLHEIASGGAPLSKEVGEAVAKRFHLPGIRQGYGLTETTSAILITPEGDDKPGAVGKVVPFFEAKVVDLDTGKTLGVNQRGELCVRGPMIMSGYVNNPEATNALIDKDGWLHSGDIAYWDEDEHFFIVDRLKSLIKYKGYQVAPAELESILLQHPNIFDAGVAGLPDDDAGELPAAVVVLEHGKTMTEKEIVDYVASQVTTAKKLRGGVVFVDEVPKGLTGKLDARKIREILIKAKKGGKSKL
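Purified P. pyralis luciferase (10nM final) with 10uM D-luciferin and 10uM ATP (Km levels) in 50mM Tris acetate pH 7.5, 10mM Mg acetate, 0.01% Tween-20, 0.05% BSA; qHTS 6-point titration, ~60 µM downward; luminescence read.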
ELG1 genotoxic: induces genotoxicity in HEK293T cells with luciferase-tagged ELG1 | HEK293T ELG1-luciferase reporter, luminescence, 16 h | AID 504466 | Potency, µM (series often up to 46 µM), for the others: at the highest dose activity change, positive = activation, usual class: activators | 330,000 compounds, 1.3% hits; note: % of control where 0% means no effect; nearly all actives have a fitted effect of over 60% in size
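After overnight (16 hr) compound treatment at 37 °C, ELG1-luciferase HEK293T cells were lysed with ONE-Glo; luminescence quantified 30 min later at room temperature.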
Rab9 prom act: Rab9 promoter activation; 320,000 compounds, 2.8% hits; Huh7 Rab9 promoter-luciferase reporter, luminescence, 24 h; Potency, µM (highest dose often 9.22 µM), inactives show at the top dose activation, negative = inhibition, usual class: activators; note: % of control where 0% means no effect; nearly all actives have a fitted effect of over 60% in size
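Rab9 promoter-driven luciferase in stably transfected Huh7 cells; 1500 cells/well rested 2 h, exposed to compound in DMSO for 24 h at 37 °C, 5% CO2. Luminescence read 10 min after adding luciferase reagent at ambient temperature.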
The depositor's hits bear a star; ? = inconclusive; / = no result given. Calls come from the whole dose curve; as a rule, active = well fitted curve in the direction sought with a large enough effect; inconclusive = small, poorly fitted or top-dose-only effect, or another doubt; inactive = no such curve, though single readings can be large; an effect the other way counts as inactive or inconclusive. Potency is the fitted concentration of half-maximal effect.

SMILES	Luc counter	NPC1 prom act	SMN2 splice up	FLuc modulator	ELG1 genotoxic	Rab9 prom act
Cc1cccnc1NC(=S)NC(=O)c1cccs1	-16.5%	?	3.16µM*	13.5µM*	?	3.55µM*
COc1ccc(C(=O)c2oc3ccc(OC)cc3c2NC(C)=O)cc1	2.2%	-0.6%	-0.1%	-1.6%	4.2%	1.4%
OCC#CCSc1nnc(-c2ccc(Br)cc2)o1	1.1%	9.5%	-9.6%	?	20.6µM*	-3.6%
Cc1nc(CNC(=O)c2cc(COc3ccc(F)cc3Cl)on2)cs1	/	-1.0%	/	26.9µM*	1.2%	0.1%
CCn1cc(S(=O)(=O)Nc2ccc3c(c2)OCCO3)cn1	-1.4%	2.7%	/	16.9µM*	?	-9.3%
O=C1COc2ccc(-c3csc(NCCc4ccccc4)n3)cc2N1	0.8%	-1.5%	-50.6%	26.9µM*	-6.9%	-0.4%
CC(=O)Nc1cc(C(=O)NCc2ccco2)ccc1Sc1ccc(C)cc1	1.6%	-2.3%	5.4%	-0.5%	-0.1%	-4.0%
Oc1ccccc1N=Nc1nc(-c2ccccc2)c(-c2ccccc2)[nH]1	-9.4%	-16.7%	-120.2%	?	-0.1%	-18.0%
CCCCCc1nnc(NC(=O)C2CCCO2)s1 (centres undefined)	-2.2%	27.8%	?	?	13µM*	?
CCCc1cc(=O)n2[nH]c(C)nc2n1	-1.7%	0.1%	11.0%	0.3%	2.5%	3.5%
COc1cccc(C(=O)NC2CCCC2)c1	-1.4%	2.2%	0.2%	-9.3%	5.2%	20.9%
COc1cc(C2Nc3cccc4cccc(c34)N2)ccc1O	/	?	/	13.5µM*	-1.6%	18.4%
CN(C)c1nc(N)ncc1-c1ccc(Oc2ccccc2)cc1	/	-0.6%	/	-0.9%	-4.4%	-2.7%
CCOc1ccc(NC(=O)CN(C)C(=O)c2sc3ccccc3c2Cl)cc1OCC	/	-2.3%	/	3.6%	-7.0%	1.2%
CC(Oc1ccc2c(c1)oc(=O)c1ccccc12)C(=O)NC(Cc1c[nH]c2ccc(O)cc12)C(=O)O (centres undefined)	/	1.2%	/	26.9µM*	5.5%	0.0%
COc1ccccc1CNC(=O)Cn1ncn2c(cc3sccc32)c1=O	/	/	1.0%	-0.4%	/	/
COc1ccccc1C(=O)Nc1nc2nc(C)c(Cc3ccccc3)c(=O)n2[nH]1	/	/	-2.6%	?	/	/
Cc1cc(C)c(Cn2c(=O)n(CCCC(=O)NCc3ccc4c(c3)OCO4)c(=O)c3sccc32)c(C)c1	/	/	18.4%	3.6%	/	/
O=C(NCCC1=CCCCC1)c1cnccn1	-0.9%	?	11.2µM*	?	14.6µM*	3.16µM*
O=[N+]([O-])c1cc(/C=N/O)ccc1Oc1cccc(Cl)c1	-4.7%	-8.1%	-6.1%	-13.4%	14.1%	-11.9%
COc1ccc(NC(=O)c2c(C)oc3ccc(O)c(CN4CCC(C)CC4)c23)cc1Cl	/	/	-11.8%	-8.0%	/	/
Cc1nn(-c2ccccc2)c(Cl)c1/C=N/NC(N)=O	/	18.2%	/	?	?	17.7%
Nc1ccc(-c2nc3c(Cl)c(N)ccc3[nH]2)cc1	-26.0%	?	?	12µM*	16.6%	?
Cc1ccc(C(=O)NCCn2cc(SCC(=O)Nc3cc(C)on3)c3ccccc32)cc1	-1.0%	0.2%	-66.5%	5.36µM*	?	?
Cc1ccc(COc2ccc(Br)cc2/C=N/O)cc1	-3.8%	?	10.2%	13.5µM*	?	?
SMILES	Luc counter	NPC1 prom act	SMN2 splice up	FLuc modulator	ELG1 genotoxic	Rab9 prom act
COc1ccc(S(=O)(=O)N2CCN(C(=O)CC3CC4CCC3C4)CC2)cc1 (centres undefined)	/	0.0%	/	7.1%	-1.7%	-4.4%
Cc1ccn2cc(-c3ccc(Br)cc3)nc2c1	/	2.82µM*	/	0.151µM*	?	0.562µM*
O=C(CSc1nnc2[nH]c(=O)cc(-c3ccccc3)n12)Nc1ccc(OC(F)(F)F)cc1	/	/	/	2.39µM*	/	/
CCCC(=O)Nc1nc(-c2ccccc2)ns1	-2.3%	?	?	16.9µM*	24.5%	?
Brc1ccc2nc(N3CCN(c4ccccc4)CC3)sc2c1	2.1%	1.78µM*	3.16µM*	?	2.31µM*	1µM*
O=C(Nc1ccc2nc(SCC(=O)N3CCOCC3)sc2c1)c1ccccc1Cl	/	/	/	21.3µM*	/	/
O=C(NNC(=O)C1CC2CCC1C2)c1sc2ccccc2c1Cl (centres undefined)	1.3%	?	22.4µM*	23.9µM*	18.8%	?
Cc1ccc(-c2nc(Nc3cccc(O)c3)c3ccccc3n2)cc1	/	2.4%	/	21.3µM*	-7.6%	-6.7%
CN(C)c1ncc2nc(-c3ccc(F)cc3)c(=O)n(C3CC3)c2n1	-8.0%	/	-2.2%	/	/	/
CC(=O)c1ccc(S(=O)(=O)Nc2ccc(-c3ccc(N4CCCCC4)nn3)cc2)cc1	/	/	/	8.49µM*	/	/
Cc1cccc(NC(=O)c2cccs2)n1	-11.2%	?	20.8%	?	-44.3%	?
COc1ccc(-n2c(C)cc(/C=C3\SC(=O)NC3=O)c2C)cc1	/	?	/	12µM*	?	?
COc1ccccc1/C=C/C=N/n1c(-c2cc(-c3ccccc3)n[nH]2)n[nH]c1=S	/	-3.3%	/	5.36µM*	3.9%	13.3%
COCC(C)n1c(C)cc(C(=O)COC(=O)c2oc3ccccc3c2C)c1C (centres undefined)	-3.9%	13.7%	-29.1%	?	-9.9%	3.2%
c1ccc(-c2cc3n(c2)CCc2ccccc2-3)cc1	-0.8%	3.55µM*	11.2µM*	4.78µM*	-5.8%	3.16µM*
c1ccc(-c2nc(-c3ccc(-c4ccon4)s3)no2)cc1	/	1.12µM*	/	1.2µM*	?	1.41µM*
COc1cc(OC)cc(C(=O)Nc2cccc(-c3ccc4nncn4n3)c2)c1	2.5%	-7.0%	0.8%	0.0%	-4.1%	-9.0%
OC(COc1ccc2ccccc2c1Cl)CN1CCOCC1 (centres undefined)	10.7%	?	?	16.9µM*	?	?
COc1ccc(C(=O)CSc2nccn2C)c(OC)c1	/	3.98µM*	/	13.5µM*	?	3.55µM*
CCCS/C(N)=N/N=C/c1cc(C)ccc1O	1.8%	3.16µM*	-14.5%	2.39µM*	6.51µM*	?
Cc1ccc(-n2nc3ccc(N)cc3n2)c(C)c1	/	1.9%	/	7.57µM*	?	21.8%
Cc1ccc(N(Cc2cccs2)C(=O)c2ccco2)cc1	/	/	/	-19.6%	/	/
Cc1nc(-c2ccccc2)sc1CCNS(=O)(=O)c1ccc(Br)cc1	/	/	/	-14.4%	/	/
O=C(NCCc1cccc(Cl)c1)c1ccc(OC2CCN(Cc3ccccn3)CC2)cc1	/	?	/	19µM*	?	4.7%
